Among the data in PMC12820563, “FoxP3 forms a head-to-head dimer in vivo and stabilizes its multimerization on adjacent microsatellites” are binding signal values, retold here.

Over roughly 16,000 sequences, “rpm ratio (pull-down/input)” has its median near 0.94; the highest 2% begin near 1.7. This excerpt belongs to a sample that is enriched for the highest values.

The test has as its target T1, MBP-FoxP1dN (Mus musculus, UniProt P58462 326-579).
T1 sequence: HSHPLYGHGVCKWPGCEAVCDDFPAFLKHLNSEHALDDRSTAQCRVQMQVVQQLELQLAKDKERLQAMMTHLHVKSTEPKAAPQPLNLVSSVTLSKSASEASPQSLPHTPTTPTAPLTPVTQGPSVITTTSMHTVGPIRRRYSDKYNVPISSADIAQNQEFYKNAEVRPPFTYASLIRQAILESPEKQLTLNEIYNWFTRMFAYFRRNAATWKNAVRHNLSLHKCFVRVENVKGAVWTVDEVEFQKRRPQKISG
Description: PD-seq (MBP pull-down with sequencing); 20 mM Tris-HCl pH 7.5, 100 mM NaCl, 1.5 mM MgCl2, 0.4 uM protein, 0.1 uM dsDNA library, 30 min, room temperature, amylose pull-down; high values mean tight binding. The note with it: protein: recombinant; tags: His6-MBP; chain copies: 2; dsDNA, one strand shown. The method in brief: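 The N-terminus-lacking fragment of mouse FoxP3 or FoxP1 carried a His6-MBP tag and was expressed in E. coli. At 0.4 µM it was incubated with 0.1 µM Klenow-filled degenerate double-stranded DNA library for 30 min at room temperature in Tris pH 7.5 buffer with NaCl and MgCl2, and complexes were caught on amylose resin, washed three times, released with proteinase K, PCR-barcoded and Illumina-sequenced. Binding is reads-per-million enrichment of pull-down over input with replicates pooled.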
“GATGATTGTTCTCCCAGCTGATGAATTGTTACCTTCGAGTAAACAAATTTTCCTAATCTTTCTGTTCAAGCGCCATCTAC”: the binding signal was 1.25 RPM ratio (pull-down/input).
The value for “GATGATTGTTCTCCCAGCTGATGAATTTTTTGATTCGAGTAAACAAATTTTCCTAATCTTTCTGTTCAAGCGCCATCTAC” was 1.02 RPM ratio (pull-down/input).
The value for “GATGATTGTTCTCCCAGCTGATGAATTGGAAGCGTCGAGTAAACAAATTTTCCTAATCTTTCTGTTCAAGCGCCATCTAC” was 0.893 RPM ratio (pull-down/input).
The value for “GATGATTGTTCTCCCAGCTGATGAATTTCGCATCTCGAGTAAACAAATTTTCCTAATCTTTCTGTTCAAGCGCCATCTAC” was 1.21 RPM ratio (pull-down/input); that for “GATGATTGTTCTCCCAGCTGATGAATTCGTTCAATCGAGTAAACAAATTTTCCTAATCTTTCTGTTCAAGCGCCATCTAC” was 0.909 RPM ratio (pull-down/input); that for “GATGATTGTTCTCCCAGCTGATGAATTGTTTTTGTCGAGTAAACAAATTTTCCTAATCTTTCTGTTCAAGCGCCATCTAC” was 2.31 RPM ratio (pull-down/input).
For the sequence “GATGATTGTTCTCCCAGCTGATGAATTGCACACATCGAGTAAACAAATTTTCCTAATCTTTCTGTTCAAGCGCCATCTAC”, the binding signal is 1.31 RPM ratio (pull-down/input).
For “GATGATTGTTCTCCCAGCTGATGAATTGGCTAAGTCGAGTAAACAAATTTTCCTAATCTTTCTGTTCAAGCGCCATCTAC”, the binding signal is 0.879 RPM ratio (pull-down/input).
The value for “GATGATTGTTCTCCCAGCTGATGAATTTTGTTTGTCGAGTAAACAAATTTTCCTAATCTTTCTGTTCAAGCGCCATCTAC” was 2.66 RPM ratio (pull-down/input).
The figure for “GATGATTGTTCTCCCAGCTGATGAATTGGTGTTGTCGAGTAAACAAATTTTCCTAATCTTTCTGTTCAAGCGCCATCTAC” is 2.78 RPM ratio (pull-down/input); for “GATGATTGTTCTCCCAGCTGATGAATTCATCAGCTCGAGTAAACAAATTTTCCTAATCTTTCTGTTCAAGCGCCATCTAC” it is 0.818 RPM ratio (pull-down/input); for “GATGATTGTTCTCCCAGCTGATGAATTTACTAAGTCGAGTAAACAAATTTTCCTAATCTTTCTGTTCAAGCGCCATCTAC” it is 1.29 RPM ratio (pull-down/input).
The figure for “GATGATTGTTCTCCCAGCTGATGAATTTTATGTTTCGAGTAAACAAATTTTCCTAATCTTTCTGTTCAAGCGCCATCTAC” is 1.19 RPM ratio (pull-down/input); for “GATGATTGTTCTCCCAGCTGATGAATTATATCGATCGAGTAAACAAATTTTCCTAATCTTTCTGTTCAAGCGCCATCTAC” it is 0.956 RPM ratio (pull-down/input); for “GATGATTGTTCTCCCAGCTGATGAATTGCAGTTGTCGAGTAAACAAATTTTCCTAATCTTTCTGTTCAAGCGCCATCTAC” it is 1.34 RPM ratio (pull-down/input).
On to “GATGATTGTTCTCCCAGCTGATGAATTCGAATCTTCGAGTAAACAAATTTTCCTAATCTTTCTGTTCAAGCGCCATCTAC”, for which the binding signal is 0.84 RPM ratio (pull-down/input).
Turning to “GATGATTGTTCTCCCAGCTGATGAATTTGTTGCATCGAGTAAACAAATTTTCCTAATCTTTCTGTTCAAGCGCCATCTAC”, the binding signal is 1.84 RPM ratio (pull-down/input).
For the sequence “GATGATTGTTCTCCCAGCTGATGAATTAGACAGTTCGAGTAAACAAATTTTCCTAATCTTTCTGTTCAAGCGCCATCTAC”, the binding signal is 0.913 RPM ratio (pull-down/input).
The value for “GATGATTGTTCTCCCAGCTGATGAATTGTTGATGTCGAGTAAACAAATTTTCCTAATCTTTCTGTTCAAGCGCCATCTAC” was 2.27 RPM ratio (pull-down/input); that for “GATGATTGTTCTCCCAGCTGATGAATTTTGTACTTCGAGTAAACAAATTTTCCTAATCTTTCTGTTCAAGCGCCATCTAC” was 0.97 RPM ratio (pull-down/input).
Turning to “GATGATTGTTCTCCCAGCTGATGAATTCTCTTCATCGAGTAAACAAATTTTCCTAATCTTTCTGTTCAAGCGCCATCTAC”, the binding signal is 0.886 RPM ratio (pull-down/input).
The figure for “GATGATTGTTCTCCCAGCTGATGAATTACATATATCGAGTAAACAAATTTTCCTAATCTTTCTGTTCAAGCGCCATCTAC” is 1.34 RPM ratio (pull-down/input); for “GATGATTGTTCTCCCAGCTGATGAATTGTGTACTTCGAGTAAACAAATTTTCCTAATCTTTCTGTTCAAGCGCCATCTAC” it is 1.84 RPM ratio (pull-down/input); for “GATGATTGTTCTCCCAGCTGATGAATTCTTTTCATCGAGTAAACAAATTTTCCTAATCTTTCTGTTCAAGCGCCATCTAC” it is 1.07 RPM ratio (pull-down/input).
The value for “GATGATTGTTCTCCCAGCTGATGAATTGGATTCTTCGAGTAAACAAATTTTCCTAATCTTTCTGTTCAAGCGCCATCTAC” was 0.813 RPM ratio (pull-down/input); that for “GATGATTGTTCTCCCAGCTGATGAATTCTTTATGTCGAGTAAACAAATTTTCCTAATCTTTCTGTTCAAGCGCCATCTAC” was 1.04 RPM ratio (pull-down/input); that for “GATGATTGTTCTCCCAGCTGATGAATTTTGTTGATCGAGTAAACAAATTTTCCTAATCTTTCTGTTCAAGCGCCATCTAC” was 2.8 RPM ratio (pull-down/input).
Regarding “GATGATTGTTCTCCCAGCTGATGAATTACTAATATCGAGTAAACAAATTTTCCTAATCTTTCTGTTCAAGCGCCATCTAC”, the binding signal was 1.73 RPM ratio (pull-down/input).
The value for “GATGATTGTTCTCCCAGCTGATGAATTGTTGTAATCGAGTAAACAAATTTTCCTAATCTTTCTGTTCAAGCGCCATCTAC” was 1.96 RPM ratio (pull-down/input); that for “GATGATTGTTCTCCCAGCTGATGAATTAAATGTATCGAGTAAACAAATTTTCCTAATCTTTCTGTTCAAGCGCCATCTAC” was 1.4 RPM ratio (pull-down/input).
Take “GATGATTGTTCTCCCAGCTGATGAATTCGATCATTCGAGTAAACAAATTTTCCTAATCTTTCTGTTCAAGCGCCATCTAC”: the binding signal is 0.949 RPM ratio (pull-down/input).
On to “GATGATTGTTCTCCCAGCTGATGAATTCTATCTGTCGAGTAAACAAATTTTCCTAATCTTTCTGTTCAAGCGCCATCTAC”, for which the binding signal is 0.875 RPM ratio (pull-down/input).
On to “GATGATTGTTCTCCCAGCTGATGAATTAGCAGGATCGAGTAAACAAATTTTCCTAATCTTTCTGTTCAAGCGCCATCTAC”, for which the binding signal is 0.814 RPM ratio (pull-down/input).
The figure for “GATGATTGTTCTCCCAGCTGATGAATTCCTACCGTCGAGTAAACAAATTTTCCTAATCTTTCTGTTCAAGCGCCATCTAC” is 0.731 RPM ratio (pull-down/input).
The figure for “GATGATTGTTCTCCCAGCTGATGAATTACTTCATTCGAGTAAACAAATTTTCCTAATCTTTCTGTTCAAGCGCCATCTAC” is 1.11 RPM ratio (pull-down/input); for “GATGATTGTTCTCCCAGCTGATGAATTTTATTTATCGAGTAAACAAATTTTCCTAATCTTTCTGTTCAAGCGCCATCTAC” it is 2.95 RPM ratio (pull-down/input).
Regarding “GATGATTGTTCTCCCAGCTGATGAATTCTAAAGATCGAGTAAACAAATTTTCCTAATCTTTCTGTTCAAGCGCCATCTAC”, the binding signal is 0.85 RPM ratio (pull-down/input).
The value for “GATGATTGTTCTCCCAGCTGATGAATTTACCTACTCGAGTAAACAAATTTTCCTAATCTTTCTGTTCAAGCGCCATCTAC” was 1.24 RPM ratio (pull-down/input); that for “GATGATTGTTCTCCCAGCTGATGAATTCTGTGGATCGAGTAAACAAATTTTCCTAATCTTTCTGTTCAAGCGCCATCTAC” was 0.956 RPM ratio (pull-down/input).
The value for “GATGATTGTTCTCCCAGCTGATGAATTATAAGTATCGAGTAAACAAATTTTCCTAATCTTTCTGTTCAAGCGCCATCTAC” was 1.19 RPM ratio (pull-down/input).
